Laboratory results from PubChem BioAssay (NCATS).
Values joined by “and” are separate entries in the source; they are usually repeats but may differ in a detail not shown here. Identical values can stand only once. Records with an inconclusive call do not appear. A structure can be active in one record and inactive in another. Active and inactive are the calls of the source. Unless noted, calls come from the whole dose curve; as a rule, active = well fitted curve in the direction sought with a large enough effect; inconclusive = small, poorly fitted or top-dose-only effect, or another doubt; inactive = no such curve, though single readings can be large; an effect the other way counts as inactive or inconclusive.

What was measured:
[1] = qHTS assay for environmental chemicals that activate the Aryl hydrocarbon Receptor (AhR) signaling pathway (AID 651777); conditions: 1A2-DRE human hepatoma cells, luciferase, 24 h; activation: stronger effect = higher value; note: nearly all actives have a fitted effect of over 15% in size; note: potency is the fitted concentration of half-maximal effect; for activation: % of control where 0% means no effect
Summary of the method: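 Luminescence read-out: One-Glo added for 30 min at RT after 24 hr compound treatment (37 C, 5% CO2) of human hepatoma cells expressing a DRE/CYP1A2 promoter–luciferase reporter; increased signal indicates AhR activation.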

[2] = target: Peroxisome proliferator-activated receptor alpha (Homo sapiens) (UniProt Q07869); experiment: qHTS assay for small molecule agonists of the peroxisome proliferator-activated receptor alpha (PPARalpha) signaling pathway (AID 651778); conditions: PathHunter PPARalpha complementation, chemiluminescence, 6 h; max response: stronger effect = higher value; note: % of control where 0% means no effect
Peroxisome proliferator-activated receptor alpha (Homo sapiens), sequence (Q07869 whole entry, looked up, the tested form may be a part): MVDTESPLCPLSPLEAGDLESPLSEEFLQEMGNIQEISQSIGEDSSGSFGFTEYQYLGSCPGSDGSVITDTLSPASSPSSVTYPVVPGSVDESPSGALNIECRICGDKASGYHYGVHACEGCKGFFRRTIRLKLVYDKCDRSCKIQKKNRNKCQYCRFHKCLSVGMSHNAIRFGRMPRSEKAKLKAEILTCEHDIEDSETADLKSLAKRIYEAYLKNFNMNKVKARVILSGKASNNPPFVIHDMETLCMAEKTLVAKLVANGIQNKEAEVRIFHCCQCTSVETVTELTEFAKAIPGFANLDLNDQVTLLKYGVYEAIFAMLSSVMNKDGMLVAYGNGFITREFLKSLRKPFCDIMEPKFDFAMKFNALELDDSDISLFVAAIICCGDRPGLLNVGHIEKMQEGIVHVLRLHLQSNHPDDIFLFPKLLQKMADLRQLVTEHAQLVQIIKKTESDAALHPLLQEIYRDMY
Summary of the method: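 Enzyme-fragment complementation assay in which ligand-bound PPARalpha translocates and forms an active enzyme that generates chemiluminescence. Cells were plated overnight, exposed to compound for 6 hr at 37 C, and then given detection reagent for 60 min at room temperature.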

[3] = target: Nuclear receptor ROR-gamma (Homo sapiens) (UniProt P51449); experiment: qHTS assay for small molecule antagonists of the retinoid-related orphan receptor gamma (ROR-gamma) signaling pathway (AID 651802); note: nearly all actives have a fitted effect of over 60% in size; note: potency is the fitted concentration of half-maximal effect
Nuclear receptor ROR-gamma (Homo sapiens), sequence (P51449 whole entry, looked up): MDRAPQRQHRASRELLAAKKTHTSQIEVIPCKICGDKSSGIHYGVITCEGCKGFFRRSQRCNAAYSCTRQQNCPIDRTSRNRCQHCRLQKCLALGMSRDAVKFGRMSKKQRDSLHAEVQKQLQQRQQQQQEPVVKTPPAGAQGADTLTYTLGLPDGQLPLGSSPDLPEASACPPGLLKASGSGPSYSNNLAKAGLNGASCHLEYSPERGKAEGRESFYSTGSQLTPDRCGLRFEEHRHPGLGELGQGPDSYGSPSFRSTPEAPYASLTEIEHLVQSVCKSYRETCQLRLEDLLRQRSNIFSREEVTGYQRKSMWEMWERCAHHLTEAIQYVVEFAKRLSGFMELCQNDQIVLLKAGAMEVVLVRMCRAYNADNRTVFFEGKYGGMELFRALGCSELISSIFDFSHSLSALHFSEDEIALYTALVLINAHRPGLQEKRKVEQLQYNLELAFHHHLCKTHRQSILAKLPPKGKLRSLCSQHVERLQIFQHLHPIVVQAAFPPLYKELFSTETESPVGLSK
Summary of the method: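 Luciferase read-out: ONE-Glo luminescence after 30 min at room temperature, following 16hr doxycycline induction at 37C, 5% CO2 of CHO cells with TET-inducible ROR and RORE-LUC reporter; decreased luminescence = reduced reporter activity.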

[4] = qHTS assay for small molecule agonists of the antioxidant response element (ARE) signaling pathway measured by Nrf2-dependant transcriptional activity (AID 720636; active = well fitted curve in the direction sought with a large enough effect in the repeat runs; an effect the other way counts as inactive or inconclusive; note: potency is the fitted concentration of half-maximal effect;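 for activation: HepG2 cells with an ARE-driven luciferase reporter; % of control where 0% means no effect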)
Summary of the method: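 HepG2 ARE-luc reporter line, 1% dialyzed FBS; 6 hr attachment at 37 C, compound pinned in, 16 hr at 37 C/5% CO2; ONE-Glo, 30 min RT, luminescence read.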

[5] = qHTS assay for small molecule antagonists of the retinoid-related orphan receptor gamma (ROR-gamma) signaling pathway - cell viability counter screen (AID 720652; active = well fitted curve in the direction sought with a large enough effect in the repeat runs; an effect the other way counts as inactive or inconclusive;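 note: compound exposure lasted 16 hr before ATP read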; note: potency is the fitted concentration of half-maximal effect)
Summary of the method: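 CHO RORE-LUC/TET-ROR line, 1,000 cells/well, 37 C 5% CO2 5 hr; cpd or DMSO + doxycycline induction, 16 hr. CellTiter-Glo, 30 min RT, luminescence = ATP content.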

[6] = qHTS assay for small molecule agonists of the antioxidant response element (ARE) signaling pathway measured by Nrf2-dependant transcriptional activity - cell viability counter screen (AID 720653; active = well fitted curve in the direction sought with a large enough effect in the repeat runs; an effect the other way counts as inactive or inconclusive; note: % is set by controls: 0 for no effect and ±100 for the full control effect); conditions: ARE-bla HepG2 viability, CellTiter-Glo ATP luminescence, 16 h; max response: stronger effect = lower value
Summary of the method: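 ARE-bla HepG2 cells treated with compounds for 16 h at 37C; this counter screen measures viability as intracellular ATP by CellTiter-Glo luminescence after 30 min at room temperature.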

[7] = qHTS for compounds that reverse cellular toxicity of Amyloid beta (A-beta) peptide in yeast: LOPAC Validation Assay (AID 720559);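 note: plate controls were DMSO for no effect and equimolar ferric chloride plus clioquinol rescue for full effect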
Summary of the method: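 Activity is expressed relative to DMSO and an equimolar ferric chloride/clioquinol mix. Compounds were pinned into medium with A-beta-expressing yeast, grown 48 hr at 30 C, then read by absorbance at 600 nm.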

[8] = qHTS for Activators of Parkin Expression: LOPAC Validation Assay (NLuc Reporter) (AID 720572)
Summary of the method: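 NLuc signal, read 10 min after reagent and following a prior FLuc read, is normalized to DMSO (0) and positive controls (100%). Cells: neuronal Parkin-promoter coincidence reporter line; compounds tested 7-point, 24 h, 37 C, 5% CO2.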

[9] = qHTS for Activators of Parkin Expression: LOPAC Validation Assay (FLuc Reporter) (AID 720573)
Summary of the method: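 A neuronal cell line harbouring FLuc and NLuc reporters behind the Parkin promoter was exposed to compounds for 24 h. Firefly luciferase signal, measured after 10 min with detection reagent, was scaled to DMSO and positive-control wells.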

[10] = target: Tyrosine-protein kinase Yes (Homo sapiens) (UniProt P07947); experiment: qHTS for small molecule inhibitors of Yes1 kinase: Primary Screen (AID 686947);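 note: plate controls were DMSO with enzyme for no effect and no-enzyme DMSO wells for full effect; nearly all actives have a fitted effect of over 60% in size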
Tyrosine-protein kinase Yes (Homo sapiens), sequence (P07947 whole entry, looked up): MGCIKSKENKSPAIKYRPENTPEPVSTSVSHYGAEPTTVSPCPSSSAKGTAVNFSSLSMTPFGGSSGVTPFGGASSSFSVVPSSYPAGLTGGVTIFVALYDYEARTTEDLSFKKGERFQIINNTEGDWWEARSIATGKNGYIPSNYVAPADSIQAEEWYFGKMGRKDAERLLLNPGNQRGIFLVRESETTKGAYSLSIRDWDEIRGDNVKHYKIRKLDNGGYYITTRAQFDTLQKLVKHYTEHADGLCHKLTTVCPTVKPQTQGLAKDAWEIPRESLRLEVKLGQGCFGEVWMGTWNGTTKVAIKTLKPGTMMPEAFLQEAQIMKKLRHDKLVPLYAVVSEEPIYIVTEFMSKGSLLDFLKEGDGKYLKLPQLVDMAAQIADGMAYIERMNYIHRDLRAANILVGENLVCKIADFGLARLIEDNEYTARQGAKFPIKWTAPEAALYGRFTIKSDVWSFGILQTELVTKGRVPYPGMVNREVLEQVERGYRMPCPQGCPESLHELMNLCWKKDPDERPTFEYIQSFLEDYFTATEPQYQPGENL
Summary of the method: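 In this qHTS format, inhibition is expressed relative to DMSO controls with enzyme (maximum) and without enzyme (minimum). The 60 min room-temperature reaction uses 0.1 mM ATP, with ADP detected by luminescence.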

Oc1cccc2cccnc12
active: Potency [4] 42.2 µM
inactive: activation [1] 0.681% and 3.98% | max response [2] -5% and -2.57% | Potency [5] | max response [6] -16.3%
inactive and 3.35 µM (active): Potency [3]

CNCC(O)c1ccc(O)cc1 (centres undefined)
inactive: activation [1] -0.394% | max response [2] -4.08% | Potency [3] | outcome [7] | outcome [8] | outcome [9] | Potency [4] | Potency [5] | max response [6] 12.1%

C[C@]12C/C(=C/O)C(=O)C[C@@H]1CC[C@@H]1[C@@H]2CC[C@@]2(C)[C@H]1CC[C@]2(C)O
inactive: activation [1] 1.36% and 0.159% | max response [2] -0.191% and -0.334% | max response [6] 3.17% and 10.2%

CCOP(=S)(OCC)Oc1cc(C)nc(C(C)C)n1
inactive: activation [1] 1.79% and 0.131% | max response [2] -5.15% and -1.07% | Potency [3] | Potency [4] | Potency [5] | max response [6] 0.528% and 11.7%

CCCC(C)(COC(N)=O)COC(=O)NC(C)C (centres undefined)
inactive: activation [1] 0.419% and -1.4% | max response [2] -0.746% and -1.22% | Potency [3] | outcome [7] | outcome [8] | outcome [9] | Potency [4] | Potency [5] | max response [6] -3.52% and -3.1%

C[C@H]1O[C@@H](O[C@H]2[C@@H](O)C[C@H](O[C@H]3[C@@H](O)C[C@H](O[C@H]4CC[C@@]5(C)[C@H](CC[C@@H]6[C@@H]5CC[C@]5(C)[C@@H](C7=CC(=O)OC7)CC[C@]65O)C4)O[C@@H]3C)O[C@@H]2C)C[C@H](O)[C@@H]1O
inactive: max response [2] -0.744% | Potency [4]

CCCCC/C=C\C/C=C\C/C=C\C/C=C\CCCC(=O)NC1CC1
inactive: Potency [10]

CN(C)CCN(C)CCc1ccc(Cl)c(Cl)c1
inactive: Potency [10]

C=C(C)[C@H]1Cc2c(ccc3c2O[C@@H]2COc4cc(OC)c(OC)cc4[C@@H]2C3=O)O1
inactive: activation [1] 3.42% | max response [2] 7.18% | outcome [7] | outcome [8] | outcome [9] | Potency [4]

CC1=C2C[C@@H]3[C@@H](CC=C4C[C@@H](O)CC[C@@]43C)[C@@H]2CC[C@]12O[C@H]1C[C@H](C)CN[C@H]1[C@H]2C
inactive: Potency [10]

CC(=O)Oc1ccccc1C(=O)Nc1ncc([N+](=O)[O-])s1
active: Potency [1] 0.708 µM | Potency [5] 5.96 µM

CC[C@@H](CO)NC(=O)[C@@H]1C=C2c3cccc4[nH]cc(c34)C[C@H]2N(C)C1
inactive: outcome [7] | outcome [8] | outcome [9]

COc1ccc(C(CN(C)C)C2(O)CCCCC2)cc1 (centres undefined)
inactive: outcome [7] | outcome [8] | outcome [9]

Cc1sc2c(c1C)C(c1ccc(Cl)cc1)=N[C@@H](CC(=O)OC(C)(C)C)c1nnc(C)n1-2
inactive: Potency [10]

CCCN1CCC[C@@H]2Cc3nc(N)ncc3C[C@H]21
inactive: outcome [7] | outcome [8] | outcome [9]

O=c1[nH]cc(F)c(=O)[nH]1
inactive: outcome [7]

NCC1(CC(=O)O)CCCCC1
inactive: outcome [7] | outcome [8] | outcome [9]

CC(CCc1ccccc1)NC(C)C(O)c1ccc(O)cc1 (centres undefined)
inactive: outcome [7] | outcome [8] | outcome [9]

CC(O)(CS(=O)(=O)c1ccc(F)cc1)C(=O)Nc1ccc(C#N)c(C(F)(F)F)c1 (centres undefined)
inactive: outcome [7] | outcome [8] | outcome [9]

Fc1ccc(C(OCCN2CCN(CCCc3ccccc3)CC2)c2ccc(F)cc2)cc1
inactive: outcome [7] | outcome [8] | outcome [9]

CC(=O)[C@H]1CC[C@H]2[C@@H]3CC[C@H]4C[C@H](O)CC[C@]4(C)[C@H]3C(=O)C[C@]12C
inactive: outcome [7] | outcome [8] | outcome [9]

Cc1cccc(C)c1NC1=NCCCS1
inactive: outcome [7] | outcome [8] | outcome [9]

CC(C)=CCOc1c2occc2cc2ccc(=O)oc12
inactive: outcome [7] | outcome [8] | outcome [9]

O=C1NCN(c2ccccc2)C12CCN(CC1COc3ccccc3O1)CC2 (centres undefined)
inactive: outcome [7] | outcome [8] | outcome [9]

Cc1c(OCC(F)(F)F)ccnc1CS(=O)c1nc2ccccc2[nH]1 (centres undefined)
inactive: outcome [7]

CC(=O)[C@H]1CC[C@H]2[C@@H]3CC[C@H]4C[C@](C)(O)CC[C@]4(C)[C@H]3CC[C@]12C
inactive: outcome [7] | outcome [8] | outcome [9]

COc1ccccc1N1CCNCC1
inactive: outcome [7] | outcome [8] | outcome [9]

c1ccc(C2CC2)c(OCC2=NCCN2)c1
inactive: outcome [7] | outcome [8] | outcome [9]

Cc1cccc(C)c1NC(=O)CN1CCCC1=O
inactive: outcome [7] | outcome [8] | outcome [9]
